In all, about 39,000 sequences were measured (“fluorescence intensity (a.u.)”: median about 4,300, highest 2% from about 39,000 on). Only a selection was taken, and the highest values are over-represented in it overall.
Target: T1, OsSMF1 (Oryza sativa, UniProt Q6ZLB0 1-436)
T1 sequence: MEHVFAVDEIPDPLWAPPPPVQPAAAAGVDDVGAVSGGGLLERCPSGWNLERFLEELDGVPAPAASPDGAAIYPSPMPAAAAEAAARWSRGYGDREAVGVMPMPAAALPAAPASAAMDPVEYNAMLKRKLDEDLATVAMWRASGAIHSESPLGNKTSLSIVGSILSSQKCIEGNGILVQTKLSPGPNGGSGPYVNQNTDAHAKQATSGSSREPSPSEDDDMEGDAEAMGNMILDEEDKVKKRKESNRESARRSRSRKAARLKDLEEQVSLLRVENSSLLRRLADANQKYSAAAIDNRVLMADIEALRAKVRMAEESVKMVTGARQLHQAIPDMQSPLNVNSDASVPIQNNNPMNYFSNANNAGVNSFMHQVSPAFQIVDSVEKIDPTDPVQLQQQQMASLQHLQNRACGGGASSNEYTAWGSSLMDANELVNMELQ
Assay: protein-binding microarray (RPBM); PBS, 2% BSA, 51.3 ng/ul salmon testes DNA, 50 uM zinc acetate, 200 nM TF, 25 C, 1 h; high values mean tight binding
Conditions: protein: recombinant; tags: N-terminal polyhistidine and DsRed monomer fusion (pET32a); chain copies: 2; label: CyDye5-dUTP incorporated in the synthesized complementary strand; 3' TTTTT single-stranded linker to array surface; dsDNA, one strand shown
Procedure, shortened: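 Binding signal here means per-feature fluorescence intensity in arbitrary units. The values were read on an Axon 4000B scanner after a custom Agilent array, double-stranded by primer extension with Cy5-dUTP, was incubated with 200 nM protein at 25 °C for 1 h in PBS with 2% BSA, salmon testes DNA and 50 µM zinc acetate, then washed. The proteins were transcription factors with an N-terminal polyhistidine tag and DsRed, expressed in E. coli BL21-CodonPlus and purified on Ni–NTA.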

Sequence | binding signal
ATATTCTGATATGTCAATATTATTGTGTATGATTGATTGTCGGAGTCACCTAGTGCAG | 46700 fluorescence intensity (a.u.)
GTGAGAACTGAGAGGAGCGTCGGAAGAAGACCGGAAGAAGCGGAGTCACCTAGTGCAG | 4580 fluorescence intensity (a.u.)
CCACCACGTACAGTGCTTTCCTAGGCAGAAGCCCACTATCCGGAGTCACCTAGTGCAG | 3490 fluorescence intensity (a.u.)
TGCCAATGTTCCAATTGGTGTTGTCATCTTTGGGTTACCACGGAGTCACCTAGTGCAG | 14100 fluorescence intensity (a.u.)
GAAAGGAAGAGGTGGAGGAAGTGAGACCCACTGACTTGTGCGGAGTCACCTAGTGCAG | 24500 fluorescence intensity (a.u.)
TGGACCTGAACCGAACCACTAAGTAGTAGTACGTGTGAGGCGGAGTCACCTAGTGCAG | 41100 fluorescence intensity (a.u.)
CCATCTCCGACGAATGATGCTTTGACACTTAATGCTGCGTCGGAGTCACCTAGTGCAG | 3350 fluorescence intensity (a.u.)
TTTTAGGTAGAATGGTCCTGTTGGATCATCATATCAATGACGGAGTCACCTAGTGCAG | 43400 fluorescence intensity (a.u.)
TTTCGCCATTTCCGACAATGTACTTCACCACTGATCTGAACGGAGTCACCTAGTGCAG | 64900 fluorescence intensity (a.u.)
GAGAAATGACGACACATCCTCTCGAGTGATCAGGATCCGTCGGAGTCACCTAGTGCAG | 3590 fluorescence intensity (a.u.)
AAGTGCCTACCAAGCCAGCATCGTGTCATAGCCGGAGCATCGGAGTCACCTAGTGCAG | 3730 fluorescence intensity (a.u.)
TCAGGTGAAATCTGCTTCAGCCATATTCATTGGTAATCAGCGGAGTCACCTAGTGCAG | 3600 fluorescence intensity (a.u.)
CTCGAGAGTTATTTATTATTTATATTTCCAAAGGTTTGACCGGAGTCACCTAGTGCAG | 25900 fluorescence intensity (a.u.)
ATTTCCAGTAAAAGTGGCATTGTTCAGACTTCAGTCATTACGGAGTCACCTAGTGCAG | 3530 fluorescence intensity (a.u.)
CCAGCCCCGCGCCGGCCGCCGTCCGTCCGCCCGCGCGCGGCGGAGTCACCTAGTGCAG | 3540 fluorescence intensity (a.u.)
TAGCCGTTAGTGCCACGTGGCGCCTTCCCATTCGACCGCCCGGAGTCACCTAGTGCAG | 40600 fluorescence intensity (a.u.)
ATGCATGACAGCACACCACACATTGACACCACTGAGGCAGCGGAGTCACCTAGTGCAG | 3260 fluorescence intensity (a.u.)
CATTCCCTCCTCCTCCTCCTCCTCCTCCTGAATCCCTCCTCGGAGTCACCTAGTGCAG | 3380 fluorescence intensity (a.u.)
CCGGGCTACCATCGCGGCGACGAAACGTGCATCATCATCCCGGAGTCACCTAGTGCAG | 3850 fluorescence intensity (a.u.)
CACCCGACTCAGATACCCGAATCCACGTCAGCCCAGAGCCCGGAGTCACCTAGTGCAG | 14300 fluorescence intensity (a.u.)
CAGGTGTGTCCATTGAATTGAATTGAATTGAAACTATTGACGGAGTCACCTAGTGCAG | 60900 fluorescence intensity (a.u.)

Sequence | binding signal
AAGTCGTTCACTCGGCAACGTGTCATCCGGATAGACGTTGCGGAGTCACCTAGTGCAG | 6700 fluorescence intensity (a.u.)
AGTTGTGATGTCGCCACGTTGGCGGCCGGCGACTGCGCCACGGAGTCACCTAGTGCAG | 12000 fluorescence intensity (a.u.)
GTCGCCGCCGCTCCTCCACCCCACGTGCCCCTCGTGGTGGCGGAGTCACCTAGTGCAG | 4350 fluorescence intensity (a.u.)
CGCACTTCCGTCGCCTCCCCGCATCGCGTCGTACAACGGGCGGAGTCACCTAGTGCAG | 18300 fluorescence intensity (a.u.)
TCACATGATGTCTTGGATGTTGTGTAGAAATTCTCTTTCCCGGAGTCACCTAGTGCAG | 3560 fluorescence intensity (a.u.)
GATCATGAGCTCCACGGCGGCCAACGTGGCGGCGCCGACGCGGAGTCACCTAGTGCAG | 8640 fluorescence intensity (a.u.)
CCTCTCCAGTACGCGTCGCCCCGCCACGTCAGCGACTGGCCGGAGTCACCTAGTGCAG | 41600 fluorescence intensity (a.u.)
AGTACATAATTACGCACATGTGACACACACCACACATACTCGGAGTCACCTAGTGCAG | 3140 fluorescence intensity (a.u.)
TCCTCTTGCCTCCTCCGCTGAGGCAGCCAGTGCGTGCGCCCGGAGTCACCTAGTGCAG | 3360 fluorescence intensity (a.u.)
AGAATTTTGCAGACCGAGGCTTGGCCACCGAGGCGCAAGCCGGAGTCACCTAGTGCAG | 3790 fluorescence intensity (a.u.)
TTAACCCCGTCACGTCACCTCTCTCTCTCTCTACCGTCTCCGGAGTCACCTAGTGCAG | 9720 fluorescence intensity (a.u.)
GTGTCATTTCATTCACTGGTCGGCTATATCTGGGCATATGCGGAGTCACCTAGTGCAG | 53800 fluorescence intensity (a.u.)
GAGGCCGGGGTCGGGGCGAGCGAGGCGAGAGGGGAGGAGGCGGAGTCACCTAGTGCAG | 4480 fluorescence intensity (a.u.)
TATTTTGGAGCGGACGAAGTAATAATATAGTACACGTCGGCGGAGTCACCTAGTGCAG | 5310 fluorescence intensity (a.u.)
GTTCGGTTTCGCGGTCAAGCGCGTGACGTGAGGTCGCCCACGGAGTCACCTAGTGCAG | 5720 fluorescence intensity (a.u.)
CCACATCGGATGCCACGTCAGCCCTAGCCACATCAGCGCACGGAGTCACCTAGTGCAG | 38500 fluorescence intensity (a.u.)
CGCCGCCTCACCAGCGCCACCTCCACCTCCACCTACGTCTCGGAGTCACCTAGTGCAG | 3270 fluorescence intensity (a.u.)
CTAGATTTATTAATATCGATATGAATGTGGAAAATGCTAGCGGAGTCACCTAGTGCAG | 18100 fluorescence intensity (a.u.)
TCCTCCCACGCTTCTTCTTCTTCTTCTTCTTCCCTTTCCCCGGAGTCACCTAGTGCAG | 9800 fluorescence intensity (a.u.)
GCAGGGCAGGCTGACAGCTCATCTTCTCAGAGGATCCGATCGGAGTCACCTAGTGCAG | 5100 fluorescence intensity (a.u.)
GGTAGTCTGAAGCCTGTTGGTTATCCTCCTGGGAGTGTTGCGGAGTCACCTAGTGCAG | 3220 fluorescence intensity (a.u.)

From paper PMC7819943, “Rice protein-binding microarrays: a tool to detect cis-acting elements near promoter regions in rice”
